Assay results from PubChem BioAssay AID743279 (National Center for Advancing Translational Sciences (NCATS), 2014).
The whole screen tested about 360,000 compounds, of which about 17,000 (4.7%) were called active. Roughly 5% stayed inconclusive and do not appear here. No stated cut-off is given here; in the data, active means activity change below about -50%; inconclusive means mostly about -30% to -49%; inactive means weaker than that. This excerpt belongs to a sample that is enriched for actives.

Experiment: qHTS for Inhibitors of Inflammasome Signaling: IL-1-beta AlphaLISA Primary Screen
Conditions: THP-1 LPS/ATP IL-1B secretion, 16 h; at 57.5 µM, active compounds read low
In short: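 THP-1 cells pretreated 1 hr with compounds (up to 57.5 uM final), then stimulated with LPS (250 ng/mL final) plus ATP (1.25 mM final); secreted IL-1B measured by AlphaLISA after 16 hr, decreased signal indicating inhibition.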
On the % scale 0 is the no-effect control and ±100 the full control effect.

Structure (SMILES) | activity change
Cc1ccc(-c2nc(C)sc2CC(=O)OCC(=O)Nc2c(F)cccc2F)cc1 | 8.31% (inactive)
Cc1cccn2c(=O)c(/C=C(\C#N)C(N)=O)c(N3CCCCCC3)nc12 | -18.7% (inactive)
Cc1ccc(NC(=O)c2cc(-c3ccccc3O)n[nH]2)cc1C | -6.84% (inactive)
Cc1cccc(NC(=S)NC23CN4CN(CN(C4)C2)C3)c1 | -14.8% (inactive)
Cc1c(O)c(C)c2c(c1O)C(=O)C[C@@H](c1ccccc1)O2 | 40.2% (inactive)
COc1cc(OC)c(C(=O)NC2CC(C)(C)NC(C)(C)C2)cc1OC | 0% (inactive)
CC(=O)Nc1cc(-c2cccc(CO)c2)cn2c(-c3cccc(C(F)(F)F)c3)cnc12 | -13.6% (inactive)
Cc1ccc(NC(=O)C(c2ccccc2)N2CCN(C(=O)c3ccco3)CC2)cc1 (centres undefined) | 16.1% (inactive)
COc1ccc(CSc2nnnn2-c2ccc(C(=O)O)cc2)cc1 | -2.8% (inactive)
COc1ccc(NC(=O)CSc2nc(C)cs2)cc1 | 15.6% (inactive)
CCc1nc(N2CCN(C(C)=O)CC2)c2c3c(sc2n1)CCCC3 | -1.89% (inactive)
O=C(c1ccc(Cn2cc([N+](=O)[O-])cn2)o1)N1CCCC1 | 13.7% (inactive)
NC(c1csc(NC(=O)Nc2ccccc2Oc2ccccc2)n1)c1ccccc1Cl (centres undefined) | -71.7% (active)
Cc1cccc(-n2c(=O)c3c(C)c(C)sc3n(CC(N)=O)c2=O)c1 | 16.6% (inactive)
CCCOc1ccc(-c2c(C(=O)N/N=C/c3ccco3)nnn2-c2nonc2N)cc1 | 92.5% (inactive)
COc1ccc(CCn2c(=N)c(C(=O)NCC3CCCO3)cc3c(=O)n4cccc(C)c4nc32)cc1OC (centres undefined) | -11.6% (inactive)
COC(=O)c1ccc2c(c1)S(=O)(=O)NC2C (centres undefined) | 5.94% (inactive)
CCN(C(=O)COc1ccc(C(=O)c2ccccc2)cc1)c1ccccc1 | -69.8% (active)
CCNC(=O)N(CC)C[C@H]1N[C@@](CC)(C(=O)OC)[C@H]2C(=O)N(Cc3ccccc3)C(=O)[C@@H]12 | 36% (inactive)
O=C(Nc1nc(-c2ccco2)c(-c2ccco2)s1)c1ccco1 | -77.4% (active)
CC(=O)OC(C)C[N+](C)(C)C (centres undefined) | -70.2% (active)
O=C(CCl)Nc1ccc(Sc2ccc(NC(=O)CCl)cc2)cc1 | -101% (active)
CCC(C)c1ccccc1NC(=O)CN(C)CC(=O)Nc1ccccc1SC (centres undefined) | -1.52% (inactive)
CC1(C(=O)NCc2ccccc2)CN(S(C)(=O)=O)CC(=O)N1CC(F)(F)F (centres undefined) | 30.7% (inactive)
